Source: PubChem (National Center for Advancing Translational Sciences (NCATS))
Shown are actives, neighbours in structure and some others; about 0.086% of the full set was active somewhere.
a7 integrin act – integrin-mediated muscular dystrophy alleviation activation. alpha7betagal myoblasts, beta-gal FDG fluorescence, 48 h. Potency, µM (highest dose often 38.3 µM), for the others: at the highest dose activation, usual class: activators. 350,000 compounds, 0.064% hits. AID 624291;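 note: potency is the fitted concentration of half-maximal effect; 100% = response of the positive control SU9516; nearly all actives have a fitted effect of over 60% in size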
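Alpha7betagal+/- myoblasts (passage 13) were plated 16-24 hr, then exposed to compounds (1:260 dilution of DMSO stock) for 48 hours at 37C. After MPER lysis, β-galactosidase reporter activity was read as FDG fluorescence (ex 480/em 540) after 30 minutes.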
TCR activator – activates T cell receptor signaling. primary human leukocytes, anti-CD3, IL-2 HTRF, 48 h. Potency, µM (series often up to 9.22 µM), for the others: at the top dose activation of IL-2 secretion, actives largely listed as activators. 330,000 tested, under 10 active. AID 504894; note: % of control where 0% means no effect
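TCR engagement came from a-CD3 beads alone, with compounds added to primary human leukocytes for 48 hr. Secreted IL-2 bridged europium cryptate- and d2-labelled anti-IL-2 antibodies, giving FRET emission at 665nm after 320nm excitation.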
MBNL1-CUG inh – inhibitors of human MBNL1 binding to CUG repeat RNA. TR-FRET MBNL1-His/biotin-(CUG)12 binding, 665/545 ratio. Q9NR56. AID 2675. 280,000 compounds, 0.036% hits. Potency, µM (titrated, usually from 57.5 µM), for the others: at the highest dose activity change, negative = inhibition, hits mostly inhibitors; active = well fitted inhibition curve with a large enough effect in the signal ratio, with a control signal flat, not every such curve was filed as active; inconclusive = small, poorly fitted or top-dose-only effect, or effect the other way, or a change in a side signal; inactive = no such curve, though single readings can be large or run the other way; the % refers to the signal ratio; note: potency is the fitted concentration of half-maximal effect; % is set by controls: 0 for no effect and ±100 for the full control effect
Target sequence (Q9NR56 whole entry, looked up): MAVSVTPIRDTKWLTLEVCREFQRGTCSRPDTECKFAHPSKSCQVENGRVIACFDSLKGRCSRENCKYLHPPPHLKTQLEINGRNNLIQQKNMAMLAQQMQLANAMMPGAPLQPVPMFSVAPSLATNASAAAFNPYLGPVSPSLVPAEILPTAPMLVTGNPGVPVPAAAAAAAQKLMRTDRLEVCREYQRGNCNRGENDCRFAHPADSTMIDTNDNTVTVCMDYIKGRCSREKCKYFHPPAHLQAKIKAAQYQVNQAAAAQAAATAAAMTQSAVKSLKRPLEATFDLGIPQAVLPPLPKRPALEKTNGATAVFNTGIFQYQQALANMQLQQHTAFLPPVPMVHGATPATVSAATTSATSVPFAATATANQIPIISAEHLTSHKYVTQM
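TR-FRET between His-tagged MBNL1 and biotin-(CUG)12 RNA, detected with Tb anti-His antibody (0.055 ng/ul) and streptavidin-XL665 (5 nM), 60 min at room temperature. Compounds titrated 92 nM to 58 uM; 665/545 nm ratio normalized to buffer and complex controls.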
CBFb RUNX1 block – inhibitors of human CBF-beta and RUNX1 interaction; Q01196+Q13951; AlphaScreen CBFb-His/RUNX1-biotin binding, biochemical; Potency, µM (top dose mostly 59.8 µM), inactives show top-dose activity, negative = inhibition, most hits filed as inhibitors; 230,000 tested, under 10 active; AID 1477; note: % of control where 0% means no effect
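Proteins preincubated together for 20 min at RT before compound addition; 15 min later, nickel and streptavidin beads were added and left 90 min prior to AlphaScreen measurement.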
MBNL1-CUG FRET – MBNL1-poly(CUG) RNA binding inhibition confirmed; shares compounds with MBNL1-CUG inh; TR-FRET MBNL1-His / biotin-(CUG)12 binding, 60 min; Potency, µM (doses to about 57.6 µM), inactives show top-dose activity change, negative = inhibition, hits mostly inhibitors; 140 compounds, 50% hits; AID 493199
MBNL1 AlphaScrn – confirmation of MBNL1-(CUG)12 RNA binding inhibitors, orthogonal format | AlphaScreen MBNL1-His / biotin-(CUG)12 binding | 140 compounds, 30% hits | shares compounds with MBNL1-CUG inh | Potency, µM (series often up to 57.7 µM), inactives show at the top dose activity, negative = inhibition, most hits filed as inhibitors
MBNL1 HTRF CS – MBNL1-CUG RNA binding inhibitor counterscreen activity | Potency, µM (series often up to 57.6 µM), for the others: at the top dose activity, negative = inhibition, most hits filed as inhibitors | AID 651843 | 120 compounds, 20% hits | His-Menin/biotin-MLL peptide TR-FRET counterscreen | shares compounds with MBNL1-CUG inh
The depositor's hits bear a star; [ ] = dose if it differs, or a comment. Unless noted, calls come from the whole dose curve; as a rule, active = well fitted curve in the direction sought with a large enough effect; inconclusive = small, poorly fitted or top-dose-only effect, or another doubt; inactive = no such curve, though single readings can be large; an effect the other way counts as inactive or inconclusive.

Results for CCOC(=O)C1(CCOc2ccccc2)CCN(Cc2ccncc2)CC1 ?
a7 integrin act: 1%; TCR activator: -10%; MBNL1-CUG inh: -7%; CBFb RUNX1 block: 1%

Results for COCCNC(=O)C(c1cccs1)N(C(=O)Cn1nnc2ccccc21)c1cccc(C)c1 (stereo unspecified) ?
a7 integrin act: 7%; TCR activator: -1%; MBNL1-CUG inh: 1%; CBFb RUNX1 block: 4%

Results for Cc1cn(C2OC(COC(=O)c3ccccc3)C(OC(=O)c3ccccc3)C2OC(=O)c2ccccc2)c(=O)[nH]c1=O (stereo unspecified) ?
a7 integrin act: -18%; TCR activator: -4%[46.1 µM]; MBNL1-CUG inh: 7%; CBFb RUNX1 block: -2%

What do the screens show for `COc1ccc(-c2nc(SCC(=O)Nc3c(F)cccc3F)n[nH]2)cc1`?
a7 integrin act: 9%; TCR activator: 0%

How did Cc1cc(N2CCN(C)CC2)nc2ccc(NC(=S)NCCCN3CCc4ccccc4C3)cc12 do in these assays?
a7 integrin act: -54%; TCR activator: -1%; MBNL1-CUG inh: inconclusive; CBFb RUNX1 block: 8%

How did O=C(NC1CCCCC1)c1ccccc1NC(=O)C1CC(=O)N(c2ccc(Cl)cc2)C1 (stereo unspecified) do in these assays?
a7 integrin act: 16%; TCR activator: 1%[46.1 µM]; MBNL1-CUG inh: 16µM*; CBFb RUNX1 block: -8%; MBNL1-CUG FRET: 20%; MBNL1 AlphaScrn: inconclusive; MBNL1 HTRF CS: 0%

Results for COCCNC(=O)CCc1nnc(Cc2ccc(-c3ccccc3)cc2)o1 ?
a7 integrin act: -3%; TCR activator: -6%; MBNL1-CUG inh: -1%; CBFb RUNX1 block: -1%

How did O=C(CN1c2cccc3cccc(c23)S1(=O)=O)NCc1ccccc1Cl do in these assays?
a7 integrin act: 5%

What do the screens show for `O=c1c(C(c2nnnn2C2CCCCC2)N2CCCCC2)coc2ccc(Cl)cc12` (stereo unspecified)?
a7 integrin act: -6%; TCR activator: -6%; MBNL1-CUG inh: -5%; CBFb RUNX1 block: 6%

How did Cc1cc(O)c(-c2cc(C(=O)Nc3cccnc3)[nH]n2)cc1C do in these assays?
a7 integrin act: 11%; TCR activator: 1%; CBFb RUNX1 block: 10%

What do the screens show for `O=C(OCC1OC(OC(=O)c2cc(O)c(O)c(OC(=O)c3cc(O)c(O)c(O)c3)c2)[C@@H](OC(=O)c2cc(O)c(O)c(OC(=O)c3cc(O)c(O)c(O)c3)c2)C(OC(=O)c2cc(O)c(O)c(OC(=O)c3cc(O)c(O)c(O)c3)c2)C1OC(=O)c1cc(O)c(O)c(OC(=O)c2cc(O)c(O)c(O)c2)c1)c1cc(O)c(O)c(OC(=O)c2cc(O)c(O)c(O)c2)c1` (stereo partly specified)?
MBNL1-CUG FRET: 0.41µM*; MBNL1 AlphaScrn: 0.029µM*

What do the screens show for `Cc1ccc(/C=c2/sc3n(c2=O)CCCN=3)o1`?
a7 integrin act: 4%; TCR activator: 10%[46.1 µM]; MBNL1-CUG inh: 35%; CBFb RUNX1 block: -21%; MBNL1-CUG FRET: inconclusive; MBNL1 AlphaScrn: -13%; MBNL1 HTRF CS: 35%

What do the screens show for `Cn1nc(-c2ccc(Cl)cc2)nc2c(=O)n(C)c(=O)nc1-2`?
MBNL1-CUG inh: inconclusive; MBNL1-CUG FRET: 0.65µM*; MBNL1 AlphaScrn: 0.26µM*; MBNL1 HTRF CS: 56%

Results for Cn1c([N+](=O)[O-])cnc1COC(N)=O ?
TCR activator: 1%; MBNL1-CUG inh: inconclusive; CBFb RUNX1 block: 18%

How did CC(=O)Nc1ccc(NC(=O)c2cc(-c3cc(C)c(C)cc3O)n[nH]2)cc1 do in these assays?
a7 integrin act: 12%; TCR activator: 1%; MBNL1-CUG inh: 10µM*; MBNL1-CUG FRET: inconclusive; MBNL1 AlphaScrn: 41µM*; MBNL1 HTRF CS: -2%

Results for Cc1ccc(-n2ncc3c(Nc4c(C)n(C)n(-c5ccccc5)c4=O)ncnc32)c(C)c1 ?
a7 integrin act: -6%; MBNL1-CUG inh: 6%; CBFb RUNX1 block: 5%

Results for COCCNC(=O)C(c1cccs1)N(C(=O)Cn1nnc2ccccc21)c1ccc(OC)cc1 (stereo unspecified) ?
a7 integrin act: 9%; TCR activator: 2%[46.1 µM]; MBNL1-CUG inh: 28µM*; CBFb RUNX1 block: 0%; MBNL1-CUG FRET: -4%; MBNL1 AlphaScrn: -11%; MBNL1 HTRF CS: 2%

What do the screens show for `CCOC(=O)c1[nH]c(=O)[nH]c1CSc1nc(C)cc(C)n1`?
a7 integrin act: 1%; TCR activator: 4%; MBNL1-CUG inh: -9%; CBFb RUNX1 block: 3%

Results for NCCCC(N)CC(=O)NC1CNC(=O)C(C2CC(O)N=C(N)N2)NC(=O)/C(=C/NC(N)=O)NC(=O)C(CO)NC(=O)C(CO)NC1=O (stereo unspecified) ?
MBNL1-CUG FRET: inconclusive; MBNL1 AlphaScrn: inconclusive

How did CC(=O)CSc1nc(N)c(C#N)c(-c2cccs2)c1C#N do in these assays?
a7 integrin act: 5%; MBNL1-CUG inh: 245%; CBFb RUNX1 block: 0%

How did CC1NC(=O)C(N)CNC(=O)C(C2CCN=C(N)N2)NC(=O)/C(=C/NC(N)=O)NC(=O)C(CNC(=O)CC(N)CCCN)NC1=O (stereo unspecified) do in these assays?
CBFb RUNX1 block: 27%

Results for O=C(NC1CCCCC1)c1ccccc1NC(=O)C1CC(=O)N(c2ccccc2)C1 (stereo unspecified) ?
a7 integrin act: 13%; TCR activator: -8%[46.1 µM]; MBNL1-CUG inh: 40µM*; CBFb RUNX1 block: -12%; MBNL1-CUG FRET: -10%; MBNL1 AlphaScrn: -5%; MBNL1 HTRF CS: 2%

Results for CCOC(=O)C1=C(C)C(c2cccc(Oc3ccccc3)c2)NC(=S)N1 (stereo unspecified) ?
a7 integrin act: 30%; TCR activator: 1%[46.1 µM]; MBNL1-CUG inh: -2%; CBFb RUNX1 block: -15%

What do the screens show for `CCOC(=O)CCCCC(=O)c1[nH]c(=O)[nH]c1CSc1nc(C)cc(C)n1`?
a7 integrin act: 3%; TCR activator: 0%; MBNL1-CUG inh: 32µM*; CBFb RUNX1 block: -13%; MBNL1-CUG FRET: 26µM*; MBNL1 AlphaScrn: 4.1µM*; MBNL1 HTRF CS: -22%
